In ChEMBL document CHEMBL1157539, “Thousands of chemical starting points for antimalarial lead identification” (Nature, 2010):

Assays:
Assay type in all cases: functional
[1] = tested on: Plasmodium falciparum; assay: GSK_TCMDC: Inhibition of Plasmodium falciparum 3D7 in whole red blood cells, using parasite LDH activity as an index of growth. Test compounds present at 2uM
[2] = tested on: Plasmodium falciparum; assay: GSK_TCMDC: Inhibition of Plasmodium falciparum Dd2 in whole red blood cells, using parasite LDH activity as an index of growth. Test compounds present at 2uM
[3] = tested on: HepG2; assay: GSK_TCMDC: Percent inhibition of human HepG2 cell line. Test compounds present at 10uM.

Structure (SMILES) | Inhibition [1] | Inhibition [2] | Inhibition [3]
Br.CC1(C)NC(N)=NC(=N)N1OCCc1ccc(N)cc1 | 93% | 95% | 65%
CC(Nc1ccc2c(c1)CCC2)C(=O)Nc1cc(C(F)(F)F)ccc1N1CCOCC1 (stereo not drawn) | 100% | 100% | 0%
CCOc1ccc(-c2nonc2NC(=O)c2cccs2)cc1OCC | 100% | 100% | 6%
O=C(CC(c1ccccc1)c1ccccc1O)N1CCOCC1 (stereo not drawn) | 84% | 5% | 30%
CN1CCN(c2ccc(-c3cc(-c4ccncc4)c(-c4ccc(Cl)c(O)c4)o3)cc2)CC1.Cl | 100% | 98% | 0%
Cc1ccc(NC(=O)Nc2ccc(Cn3ncc(N4CCCNCC4)c(Cl)c3=O)cc2)cc1.O=C(O)C(F)(F)F | 84% | 13% | 35%
C=C(F)c1sc(CNCCCNc2nc3ccccc3[nH]2)c(C)c1Br | 100% | 23% | 15%
CCCCCCn1c(Sc2ccc(C#N)c([N+](=O)[O-])c2)nnc1-c1ccc(Cl)cc1 | 93% | 48% | 23%
O=C(Nc1ccc(-c2cccc(-c3nc4ccccc4[nH]3)c2)cc1)Nc1ccc(F)c(F)c1F | 100% | 96% | 74%
Cc1cccc2nc(-c3cccc(-c4cccc(NC(=O)Nc5cccc(C#N)c5)c4)c3)[nH]c12 | 100% | 99% | 22%
CCOc1ccc(C2CCN(CCCCNC(=O)c3ccc(NC(=O)c4ccc(Cl)cc4)cc3)CC2)c(CC)c1 | 100% | 64% | 44%
